Experimental data: PubChem BioAssay (Tox21)
Records with an inconclusive call do not appear. Calls of active or inactive are those of the source. Unless noted, calls follow the shape of the dose curve; as a rule, active = well fitted curve in the direction sought with a large enough effect in the repeat runs; inconclusive = weak or mixed curves; inactive = no such curve, though single readings can be large; an effect the other way counts as inactive or inconclusive.

Experiments:
[1] = qHTS assay to identify small molecule antagonists of the vitamin D receptor (VDR) signaling pathway - cell viability counter screen (AID 743225); also: nearly all actives have a fitted effect of over 50% in size; also: potency is read from the fitted curve at half-maximal effect
Outline: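 HEK293T VDR-bla; cpd + 1a,25-(OH)2D3 3 nM final, 16 h 37C/5% CO2; B/G FRET substrate 2 h RT; then CellTiter-Glo 30 min RT, luminescence.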

[2] = qHTS assay to identify small molecule agonists of the endoplasmic reticulum stress response signaling pathway (AID 1159516; active = well fitted activation curve with a large enough effect in the signal ratio in the repeat runs, not every such curve was filed as active; the % refers to the signal ratio; also: potency is read from the fitted curve at half-maximal effect)
Outline: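 Read-out is beta-lactamase cleavage of a FRET substrate (405 nm excitation; 460 and 530 nm emissions) in ESRE-bla HeLa cells after a 5 hr compound exposure at 37 C. Substrate incubation ran 2 hr at room temperature.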

[3] = qHTS assay to identify small molecule antagonists of the retinoid-related orphan receptor gamma (ROR-gamma) signaling pathway - cell viability counter screen (AID 1159520); also: nearly all actives have a fitted effect of over 50% in size; also: potency is read from the fitted curve at half-maximal effect
Outline: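 Cytotoxicity was read from cellular ATP (CellTiter-Glo luminescence) after 16 hr at 37 C with 1 uM doxycycline induction. The inducer was added 2 hr after compound transfer to Tet-on ROR gamma CHO cells.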

[4] = target: Nuclear receptor ROR-gamma (Homo sapiens) (UniProt P51449); assay: qHTS assay to identify small molecule antagonists of the retinoid-related orphan receptor gamma (ROR-gamma) signaling pathway (AID 1159521; also: nearly all actives have a fitted effect of over 50% in size; also: potency is read from the fitted curve at half-maximal effect)
Outline: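 Cells were plated, rested 4 h at 37 C, exposed to compounds for 2 h, then given 1 uM final doxycycline hyclate to induce RORγ expression. After 16 h, ONE-Glo luminescence from the ROR response element reporter was measured.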

[5] = qHTS assay to identify small molecule agonists of the AP-1 signaling pathway - cell viability counter screen (AID 1159525; calls by dose curve; also: nearly all actives have a fitted effect of over 55% in size; also: potency is read from the fitted curve at half-maximal effect)
Outline: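 Luminescent ATP readout (Cell Titer Glo, 30 min RT), normalised to DMSO and tetra n-octyl ammonium bromide controls. Cells were ME-180 AP-1-bla in 0.5% dialyzed FBS Opti-MEM, with a 5 h, 37 °C compound exposure.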

[6] = qHTS assay to identify small molecule agonists of the AP-1 signaling pathway (AID 1159526; calls by dose curve)
[7] = target: Retinoic acid receptor RXR-alpha (Homo sapiens) (UniProt P19793); assay: qHTS assay to identify small molecule agonists of the RXR signaling pathway (AID 1159527; calls by dose curve; also: nearly all actives have a fitted effect of over 35% in size)
Sequence of Retinoic acid receptor RXR-alpha (Homo sapiens) (P19793 whole entry, looked up): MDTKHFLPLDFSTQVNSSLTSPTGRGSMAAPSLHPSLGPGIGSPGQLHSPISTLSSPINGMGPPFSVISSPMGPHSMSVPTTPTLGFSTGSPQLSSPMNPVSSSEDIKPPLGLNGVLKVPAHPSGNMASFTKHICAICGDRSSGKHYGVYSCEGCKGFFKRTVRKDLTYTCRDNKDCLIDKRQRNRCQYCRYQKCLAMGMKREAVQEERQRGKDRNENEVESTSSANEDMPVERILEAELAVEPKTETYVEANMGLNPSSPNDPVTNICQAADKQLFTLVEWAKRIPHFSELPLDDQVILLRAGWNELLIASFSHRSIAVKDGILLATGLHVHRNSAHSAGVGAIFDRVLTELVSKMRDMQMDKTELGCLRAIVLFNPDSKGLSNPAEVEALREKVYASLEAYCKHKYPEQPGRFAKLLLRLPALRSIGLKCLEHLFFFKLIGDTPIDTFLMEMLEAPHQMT
Outline: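 Cells plated at 2,000/well, rested 5 hr at 37 C, pin-dosed with DMSO compound solutions, incubated 16 hr, then loaded with B/G FRET substrate for 2 hr at RT before dual-emission fluorescence reading.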

[8] = qHTS assay to identify small molecule agonists of the RXR signaling pathway - cell viability counter screen (AID 1159529); also: nearly all actives have a fitted effect of over 50% in size; also: potency is read from the fitted curve at half-maximal effect
Outline: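 Steps: seed RXR-alpha-UAS-bla HEK 293T cells in assay medium containing 2% charcoal-stripped FBS; incubate 5 hr; add compounds in DMSO; incubate 16 hr at 37 C; after the bla read, add CellTiter-Glo and read luminescence at 30 min.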

[9] = qHTS assay to identify small molecule antagonists of the retinoid acid receptor (RAR) signaling pathway - cell viability counter screen (AID 1159551); also: nearly all actives have a fitted effect of over 35% in size
Outline: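 Luminescent ATP quantitation (CellTiter-Glo) gave cell viability in C3RL4 cells exposed to test chemicals for 6 h at 37 C alongside 1 uM final retinol.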

[10] = qHTS assay to identify small molecule agonists of the endoplasmic reticulum stress response signaling pathway - cell viability counter screen (AID 1159517; calls by dose curve; also: nearly all actives have a fitted effect of over 50% in size; also: potency is read from the fitted curve at half-maximal effect)
Outline: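 HeLa cells carrying an ESRE-driven beta-lactamase reporter receive compound for 5 hr at 37 C. Cell viability is then gauged with CellTiter-Glo by luminescence, 30 min at room temperature.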

Measured: Potency

C[Si](C)(C)Cl
not listed: [10]
inactive: all other assays above

O=C(O)CC(=O)O
not listed: [4] | [5] | [8]
inactive: all other assays above

CCOC(=O)COc1ccc(C)cc1
not listed: [10]
inactive: all other assays above

C=CC(=C)CCC=C(C)C
not listed: [4] | [6] | [7]
inactive: all other assays above

O=C1NC2CCCCN2C12CCN(CCCN1c3ccccc3CCc3ccc(Cl)cc31)CC2 (configuration not stated)
inactive: [2] | [10]
active: [1] 23.9 µM | [4] 23.7 µM | [8] 21.3 µM

ClC/C=C\CCl
not listed: [4] | [8]
inactive: all other assays above

CCC(=O)OCCc1ccccc1
not listed: [4] | [6] | [7]
inactive: all other assays above

CNC(=O)c1cc(Oc2ccc(NC(=O)Nc3ccc(Cl)c(C(F)(F)F)c3)cc2)ccn1
inactive: [2] | [10] | [5] | [9]
active: [1] 12 µM | [4] 13.3 µM

CC(C)N=C(N)/N=C(\N)Nc1ccc(Cl)cc1
not listed: [4] | [7] | [9]
inactive: all other assays above

CC(NCCC(c1ccccc1)c1ccccc1)c1ccccc1 (configuration not stated)
inactive: [2] | [10] | [5]
active: [4] 29.8 µM

Cn1cnc2ncnc(N)c21
not listed: [10]
inactive: all other assays above

Cc1cccc(C)c1NC(=O)CN1CCN(CCCC(c2ccc(F)cc2)c2ccc(F)cc2)CC1
inactive: [2] | [10]
active: [1] 23.9 µM | [4] 21.1 µM | [8] 21.3 µM

CC(C)=C1CC[C@@H](C)CC1=O
not listed: [10]
inactive: all other assays above

CCCCN(CCCC)CCC(O)c1cc2c(Cl)cc(Cl)cc2c2cc(C(F)(F)F)ccc12 (configuration not stated)
inactive: [2] | [10] | [5]
active: [4] 29.8 µM | [8] 23.9 µM

CCN(CC)CCCN(c1ccccc1)C1Cc2ccccc2C1
inactive: [2] | [10] | [3] | [5] | [9]

C=CC(=O)OCCC#N
inactive: [1] | [2] | [10] | [5] | [8] | [9]

O=C(O)c1cccc(Cl)n1
inactive: [2] | [10] | [3] | [5] | [6] | [9]

Cc1nc(Nc2ncc(C(=O)Nc3c(C)cccc3Cl)s2)cc(N2CCN(CCO)CC2)n1
inactive: [1] | [2] | [10] | [5] | [8] | [9]

CCO[Si](CCCSSSSCCC[Si](OCC)(OCC)OCC)(OCC)OCC
active: [5] 24.6 µM
inactive: [2] | [10] | [3] | [9]

O=S(=O)(O)CCCN1CCOCC1
not listed: [4] | [8]
inactive: all other assays above

COC(=O)[C@]1(C)CCC[C@@]2(C)[C@H]1CC=C1C=C(C(C)C)CC[C@@H]12
active: [10] 49 µM
not listed: [2]
inactive: all other assays above

CC(=O)OC(OC(C)=O)c1ccc([N+](=O)[O-])o1
active: [1] 49.8 µM | [4] 31.2 µM
inactive: [2]

NCCCCCCNCCCCCCN
not listed: [2]
inactive: all other assays above

CC(C)OC(=O)c1cc(C(=O)OC(C)C)cc([N+](=O)[O-])c1
inactive: [2] | [3] | [5] | [9]

C=CC(=O)OCC(O)COc1ccccc1 (configuration not stated)
inactive: [2] | [8]
active: [4] 61.1 µM

Nc1ccc2cc3ccc(N)cc3nc2c1
active: [3] 26.6 µM
inactive: [10] | [4] | [5]

CCCCCCC(C)Nc1ccc(Nc2ccccc2)cc1 (configuration not stated)
inactive: [2] | [9]
active: [1] 43.6 µM | [5] 49 µM

CN(C)CCOC(c1ccccc1)c1ccccc1 (tested in a mixture with another compound)
inactive: [2] | [3] | [5] | [9]

O=C(Nc1ccc(Cl)c(Cl)c1)c1cc(Cl)cc(Cl)c1O
active: [1] 2.75 µM | [2] 19.5 µM | [3] 9.69 µM | [4] 2.17 µM

CCc1ccc(O)c(C(C)(C)C)c1
inactive: [2] | [3] | [4] | [7]
active: [1] 38.9 µM

C[C@]12CC[C@H]3C(=CCc4cc(O)ccc43)[C@@H]1CCC2=O
inactive: [2] | [3] | [4] | [6]
active: [8] 21.9 µM
